3T3 cytotox: cytotoxic compounds in NIH 3T3 cells. NIH 3T3 viability, CellTiter-Glo ATP luminescence, 48-72 h. Potency, µM (highest dose often 96.7 µM), for inactives: top-dose activity change, negative = cytotoxicity, most hits filed as inhibitors. 4.3% of 94,000 active. AID 1345082; further: nearly all actives have a fitted effect of over 55% in size
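Cytotoxicity is measured as loss of cellular ATP: NIH 3T3 cells (400/well) are exposed to compound for 48 or 72 hr at 37 °C, then CellTiter-Glo luminescence is imaged after 10 min at room temperature.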
Luciferase inh: Photinus pyralis luciferase inhibition; P08659; purified P. pyralis luciferase, luminescence, biochemical; Potency, µM (series often up to 115 µM), actives largely listed as inhibitors; 2.5% of 76,000 active; further: nearly all actives have a fitted effect of over 65% in size
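Purified 10nM P. pyralis luciferase with 10uM D-luciferin and 10uM ATP in 50mM Tris acetate pH 7.5, 10mM Mg acetate, 0.01% Tween-20, 0.05% BSA. qHTS titration; luminescence read by CCD imager.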
HEK cytotox: cytotoxic compounds in HEK 293 cells | HEK 293 viability, ATP luminescence (CellTiter-Glo), 48-72 h | Potency, µM (highest dose often 115 µM), for inactives: top-dose activity change, negative = cytotoxicity, most hits filed as inhibitors | 6.6% of 94,000 active | AID 1345083; further: nearly all actives have a fitted effect of over 60% in size
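ATP-coupled CellTiter-Glo luminescence served as viability read-out, recorded 10 min after reagent addition at room temperature. HEK 293 cells, 250 cells/well, had been incubated with pintool-transferred compound for 48 or 72 hr at 37 degree Celsius.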
NPR1 antag: blocks ANP-stimulated signaling of human Npr1 receptor. AID 1347048. P16066. Potency, µM (series often up to 46.3 µM), without a hit: top-dose activity change, negative = inhibition, usual class: inhibitors. HEK293 hNpr1 GloSensor cGMP, ANP-stimulated luminescence. 1.6% of 76,000 active; calls by dose curve; further: nearly all actives have a fitted effect of over 60% in size
Target sequence (P16066 whole entry, looked up): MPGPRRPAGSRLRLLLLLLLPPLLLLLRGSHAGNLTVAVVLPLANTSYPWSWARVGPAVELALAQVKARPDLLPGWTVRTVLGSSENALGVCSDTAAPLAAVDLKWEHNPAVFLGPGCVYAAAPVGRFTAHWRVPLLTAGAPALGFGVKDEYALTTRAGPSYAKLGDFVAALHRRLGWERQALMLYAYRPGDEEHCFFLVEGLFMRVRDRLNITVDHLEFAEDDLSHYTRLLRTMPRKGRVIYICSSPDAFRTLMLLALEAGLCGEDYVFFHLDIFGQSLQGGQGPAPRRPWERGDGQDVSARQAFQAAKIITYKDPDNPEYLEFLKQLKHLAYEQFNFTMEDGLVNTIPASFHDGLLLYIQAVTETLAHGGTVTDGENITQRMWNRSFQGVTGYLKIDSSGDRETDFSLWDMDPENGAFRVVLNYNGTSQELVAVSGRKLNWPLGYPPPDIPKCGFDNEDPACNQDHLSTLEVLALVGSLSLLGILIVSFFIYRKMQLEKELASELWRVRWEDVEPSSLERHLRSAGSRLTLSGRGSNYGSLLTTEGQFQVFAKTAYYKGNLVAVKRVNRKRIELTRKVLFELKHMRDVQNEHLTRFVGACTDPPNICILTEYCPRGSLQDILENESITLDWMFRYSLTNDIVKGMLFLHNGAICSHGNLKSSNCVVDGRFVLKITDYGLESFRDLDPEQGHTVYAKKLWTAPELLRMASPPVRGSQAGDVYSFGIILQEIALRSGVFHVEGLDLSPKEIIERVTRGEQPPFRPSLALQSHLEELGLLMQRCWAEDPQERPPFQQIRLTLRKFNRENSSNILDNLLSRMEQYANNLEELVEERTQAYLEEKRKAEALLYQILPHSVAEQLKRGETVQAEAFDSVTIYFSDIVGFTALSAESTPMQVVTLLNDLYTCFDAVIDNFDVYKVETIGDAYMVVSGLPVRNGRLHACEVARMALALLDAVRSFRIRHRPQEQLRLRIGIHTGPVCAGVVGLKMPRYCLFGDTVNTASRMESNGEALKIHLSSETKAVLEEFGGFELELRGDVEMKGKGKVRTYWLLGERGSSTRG
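HEK293 cells stably expressing human Npr1 and cGMP GloSensor pGS-40F, loaded 2 h with 2% GloSensor reagent, given compound 30 min at room temperature. Luminescence read before and 20 min after 0.1 nM hNppA.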
* = called active by the depositor; i = inactive; ? = inconclusive; nt = no result given; [ ] = dose if it differs, or a comment. An excerpt weighted towards active compounds, which were near 11% of everything screened. Unless noted, the call rests on the fitted dose curve; in most records, active means well fitted curve in the direction sought with a large enough effect; inconclusive means small, poorly fitted or top-dose-only effect, or another doubt; inactive means no such curve, though single readings can be large; an effect the other way counts as inactive or inconclusive. On the % scale 0 is the no-effect control and ±100 the full control effect; potency means the concentration at half of the fitted maximal effect.

SMILES | 3T3 cytotox | Luciferase inh | HEK cytotox | NPR1 antag
COc1cccc(-c2cc3c(=O)n(CC(O)c4ccccc4)ccn3n2)c1 (stereo not drawn) | -29% | 3.5µM* | 35µM* | -30%
Cc1nc2cccnc2n1CC1CCCN(S(=O)(=O)c2cccc(F)c2)C1 (stereo not drawn) | ? | i | 35µM* | -18%
COc1cccc(-c2ccc(C(=O)N3CCC(NC(=O)c4ccccc4C)CC3)cc2)c1 | 40µM* | nt | ? | nt
CCN1C[C@H]2COc3ccccc3[C@H]2N(C(=O)c2ccc(F)cc2)CCC1=O | ? | nt | -4% | nt
COc1ccc(C(=O)N2CCN(C(=O)c3nc4cccnc4n(CCc4ccccc4)c3=O)CC2)cc1 | -9% | nt | ? | nt
Cc1noc(C)c1-c1cc(-c2cccc(F)c2)cn2cncc12 | 45µM* | i | ? | -21%[70.6 µM]
COc1cccc(C(=O)N2CCC3(CC2)CCC(O)(CN(C)C)CC3)c1 | -11% | nt | 2% | nt
Cc1cccc(-n2cc(CN3CCCC(C)(O)C3)c(-c3cccc(F)c3)n2)c1 (stereo not drawn) | 89µM* | 18µM* | ? | 6%
CC1=C[C@@H](CN)[C@H](C(C)C)C[C@H]1Cc1nc2ccc(F)cc2[nH]1 | 100µM* | i | 79µM* | -7%[70.6 µM]
CNC(=O)c1nc2cccnc2n(C2CC2)c1=O | i | nt | -1%[172 µM] | nt
COCCN1C(=O)c2ccccc2C(C(=O)Nc2nc3ccccc3[nH]2)C12CCCCC2 (stereo not drawn) | ? | i | 79µM* | -15%
O=C1COc2ccc(NCc3cccs3)nc2CN1Cc1ccc(C(F)(F)F)cc1 | 79µM* | i | 79µM* | ?
COc1ccc(-c2ccc3c(c2)C(=O)N2CC[C@H](NC(=O)c4cccs4)[C@H]2C(=O)N3)cc1 | -6% | 25µM* | i | 3%
COc1ccccc1-c1cccc(CN2CCC(NC(=O)c3ccc(F)cc3)CC2)c1 | ? | nt | 40µM* | nt
Cc1cc(N2CCC3(CCCN(CC4CCC4)C3=O)C2)nc2ccccc12 (stereo not drawn) | ? | i | 32µM* | -1%
Cc1ccc(-c2cccc(CN3CCCC(NC(=O)Cc4ccccn4)C3)c2)cc1Cl (stereo not drawn) | 25µM* | nt | -20% | nt
CC(=O)N1C[C@@H]2CCCN3CCC[C@@H]([C@H]23)[C@H]1CCCC(=O)NCc1ccc(C)o1 | -11% | i | 2% | -13%
Cc1ncc2n1C(=O)N(C1CCN(Cc3ccc(F)cc3)CC1)C2 | -25%[138 µM] | i | ? | 23%[70.6 µM]
COCCNC(=O)C1CCCN1c1nccc(Nc2ccc(C)cc2)n1 (stereo not drawn) | -31% | nt | ? | nt
COc1ccc(CN2CCC(O)(c3csc(CN4CCN(C)CC4)n3)CC2)cc1 | 89µM* | i | 100µM* | 1%[70.6 µM]
Cc1ccc(NC(=O)c2ccc3c(c2)N(C)C2CCCCN2C3=O)cc1F (stereo not drawn) | ? | ? | ? | 0%
c1ccc([C@@H]2CNC[C@H]2COc2ccncc2)nc1 | 0% | i | -5% | 0%
CCN1C(=O)CCc2cc(NC(=O)CC(C)C)ccc21 | -5% | i | 10% | -2%
COCCN(C)C(=O)c1coc(COc2ccc(F)cc2Cl)n1 | ? | i | i | 7%
CCN1C(=O)Cc2ccccc2C1C(=O)NCc1ccccc1C (stereo not drawn) | 3% | i | -8% | -11%
SMILES | 3T3 cytotox | Luciferase inh | HEK cytotox | NPR1 antag
CCOc1ccc(CC(=O)N2CCC(Cc3nc(C(C)C)no3)CC2)cc1OCC | ? | i | ? | 0%
COc1ccc(OCc2nc(C)c(CCO)c(=O)n2CC(=O)Nc2ccc(C)c(C)c2)cc1 | -25% | i | ? | -8%
COc1ccccc1C(=O)N1CCN(CCn2nc3n(c2=O)CCCC3)CC1 | -5%[138 µM] | nt | -12%[172 µM] | nt
CN1CCC(Cc2ccc(C(=O)NCC3CCCCC3)cc2)CC1 | 40µM* | ? | ? | -7%
Cc1nn(-c2ccc(F)cc2)c(C)c1[C@@H]1C=C[C@@H](NC(=O)NC(C)C)C1 | ? | 63µM* | ? | ?
COc1ccc(N2CCN(C3CCCN(C/C=C/c4ccccc4OC)C3)CC2)cc1 (stereo not drawn) | -23% | i | ? | 10%
C[C@@H](NC(=O)C[C@@H]1c2nc(NC(=O)CC(C)(C)C)sc2C[C@@H]2[C@](C)(CO)[C@H](O)CC[C@]21C)c1ccccc1 | ? | i | 40µM* | 1%
O=C(C[C@@H]1CCNC[C@@H]1Cc1cc(CC2CCCCC2)on1)N1CCC(Cc2ccccc2)CC1 | 25µM* | i | ? | -2%
O=C(N[C@H]1CCN2C(=O)c3ccc(Cl)cc3NC(=O)[C@H]12)c1cccs1 | 89µM* | i | -7%[172 µM] | 1%[70.6 µM]
Cc1cnc(C)c(-c2cc(O)c3c(c2)CN(C(=O)c2ccncn2)CCO3)n1 | -19% | i | -1% | 1%
CC1=C[C@@H](CNC(=O)c2ccccn2)[C@H](C(C)C)C[C@H]1CC(=O)N1CCCC1 | 100µM* | i | ? | -4%[70.6 µM]
COc1ccc(-c2cnc3[nH]cc(CC(=O)NC4CCC(O)CC4)c3c2)cc1 (stereo not drawn) | 25µM* | i | ? | -8%[70.6 µM]
CC1=C[C@@H](CNC(=O)N2CCOCC2)[C@H](C(C)C)C[C@H]1Cc1nc2ccccc2n1C | 63µM* | i | 63µM* | ?
COc1ccc(F)cc1S(=O)(=O)N1CCC(n2cnnc2C)CC1 | 5% | i | 2% | -3%
CC(C)Oc1cccc2c1c(NC(=O)C1CCCO1)nn2Cc1ccccc1 (stereo not drawn) | ? | i | 45µM* | 4%
c1cc(-c2noc(C3CCOCC3)n2)ccc1OC1CNC1 | -7% | ? | -19% | 7%
COc1ccc(-c2noc(-c3cccn3CC(=O)N3CCC(C)CC3)n2)cc1F | ? | 11µM* | -20% | -18%
Cc1cccc2c(C3CCN(S(=O)(=O)c4cc(F)c(F)cc4Cl)CC3)c[nH]c12 | 32µM* | i | ? | -1%
CCOCCNc1nccc(C2(c3ccccc3Cl)CCNCC2)n1 | ? | i | -27% | 6%
COc1cccc(Nc2cccc(CN3CCC(C)(NC(C)=O)C3)c2)c1 (stereo not drawn) | ? | 50µM* | ? | -13%[70.6 µM]
COc1ncccc1-c1cnc2[nH]cc(CC(=O)Nc3ccncc3)c2c1 | 32µM* | i | 63µM* | ?
Cn1ncc2c(C(=O)NCC(F)F)cc(-c3cccc(F)c3)nc21 | ? | nt | 56µM* | nt
CCCCCC(=O)Nc1nc2c(s1)C[C@@H]1[C@](C)(CO)[C@H](O)CC[C@@]1(C)[C@@H]2CC(=O)N[C@@H](CO)CC(C)C | 79µM* | i | ? | 3%
COc1ccc(-c2cc3nc4c(c(=O)n3[nH]2)CCN(C(=O)COc2ccccc2C)C4)cc1 | -19% | 14µM* | -24% | -10%
CC(=O)Nc1cccc2ccc(OCc3nnc(C(=O)N4CCC[C@@H]4c4ccc(Br)cc4)n3Cc3ccccc3)cc12 | ? | i | ? | -24%
COc1ccc(Cl)cc1S(=O)(=O)N1CCC(c2c[nH]c3c(C)cccc23)CC1 | ? | i | ? | -14%
CCCNC(=O)[C@@H]1Cc2cn(Cc3cccnc3)c3cccc(c23)[C@H](CC(C)C)N1 | 89µM* | i | ? | -2%[70.6 µM]

High-throughput results (PubChem BioAssay)
